Sampled rows, rich in hits. Any-hit rate of the full collection: about 7.9%.
HT1080 IDH1KD tx: HT-1080 IDH1 knockdown cell toxicity (counter line); Potency, µM (titrated, usually from 46.1 µM), inactives show at the top dose activity, negative = toxicity, most hits filed as cytotoxic; 360,000 tested, 2% active; AID 686971; HT-1080 IDH1 knockdown viability, ATP luminescence, 48 h;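 note: 0% = DMSO wells and -100% = cell-free medium wells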
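IDH1KD HT-1080 cells, 750/well, RPMI + 5% FBS; compound pinned after 2 h settling; 48 h, 37 °C; CellTiter-Glo luminescence; % activity normalised to DMSO and no-cell wells; curves fitted, classed by r2 and efficacy.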
SW480 rereplic: DNA re-replication induction in SW480 cells; Potency, µM (titrated, usually from 46.1 µM), for inactives: top-dose re-replication activation, usual class: activators; 340,000 tested, 1.8% active; SW480 DNA re-replication, Hoechst DNA content imaging, 48 h; note: % of control where 0% means no effect; nearly all actives have a fitted effect of over 55% in size
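Cells (250 per well) received 23 nL compound or DMSO by pin tool and were kept 48 hr at 37 C, 5% CO2. Nuclei were then stained with Hoechst for 40 min and scanned for DNA content.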
KB-V1 cytotox: KB-V1 MDR subline cytotoxicity; Potency, µM (top dose mostly 46.1 µM), actives largely listed as cytotoxic; 400,000 tested, 3.4% active; AID 1347076; KB-V1 MDR cells viability, CellTiter-Glo, 72 h; note: % is set by controls: 0 for no effect and ±100 for the full control effect; nearly all actives have a fitted effect of over 60% in size
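Drug-selected KB-V1 cells, grown in DMEM lacking phenol red with 10% FBS, receive compound titrations; after three days at 37 degrees C, surviving cell ATP is quantified by CellTiter-Glo luminescence and responses normalized and curve-fitted.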
MCF10A rerep: inducers of DNA re-replication in MCF 10A breast cells. 350,000 tested, 2.9% active. MCF 10A DNA re-replication, Hoechst nuclear intensity, 48 h. Potency, µM (top dose mostly 46.1 µM), inactives show top-dose activity, positive = re-replication, actives largely listed as activators. AID 624296; note: % of control where 0% means no effect; nearly all actives have a fitted effect of over 50% in size
KB-3-1 tox: KB-3-1 parental cell cytotoxicity; KB-3-1 viability, CellTiter-Glo ATP luminescence, 72 h; Potency, µM (highest dose often 46.1 µM), actives largely listed as cytotoxic; 400,000 tested, 1.4% active; AID 1347075; note: % is set by controls: 0 for no effect and ±100 for the full control effect; nearly all actives have a fitted effect of over 60% in size
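Using CellTiter-Glo luminescence, growth of non-resistant KB-3-1 adenocarcinoma cells is assessed 72 h after pin-tool compound addition at 37 °C. Normalized responses across the concentration series yield fitted curves.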
HT1080-NT tox: kills 2HG-producing HT-1080-NT fibrosarcoma cells. HT-1080-NT fibrosarcoma viability, CellTiter-Glo ATP luminescence, 48 h. Potency, µM (series often up to 46.1 µM), for inactives: at the highest dose activity, negative = less viability, hits mostly cytotoxic. 360,000 tested, 1.6% active. AID 686970;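 note: NT is the 2HG producing partner of a matched IDH1 knockdown line; 0% = DMSO-treated cells and -100% = media-only wells without cells; nearly all actives have a fitted effect of over 55% in size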
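750 cells/well, RPMI + 5% FBS; 2 h settle, compound pin-transfer, 48 h at 37 degrees C. CellTiter-Glo 10 min RT, luminescence. Normalized to DMSO and media-only wells.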
An asterisk follows results filed as active; i = inactive; ? = inconclusive; . = no result given; [ ] = another dose, or the depositor's remark. Calls come from the whole dose curve; as a rule, active = well fitted curve in the direction sought with a large enough effect; inconclusive = small, poorly fitted or top-dose-only effect, or another doubt; inactive = no such curve, though single readings can be large; an effect the other way counts as inactive or inconclusive. Potency is the fitted concentration of half-maximal effect.

SMILES	HT1080 IDH1KD tx	SW480 rereplic	KB-V1 cytotox	MCF10A rerep	KB-3-1 tox	HT1080-NT tox
CN(C(=O)CSc1nnc(-c2c[nH]c3ccccc23)n1C1CC1)C1CCS(=O)(=O)C1 (stereo not given)	10%	-5%	i	0%	i	13%
COc1ccc(CCNC(=O)c2coc(=O)c(Br)c2)cc1	?	?	i	5.8µM*	?	?
CCc1ccc(OCC(=O)Nc2ccc(-c3nc4ncccc4o3)cc2)cc1	.	.	i	.	i	.
CC(Oc1ccccc1)C(=O)Nc1nc2c(s1)C(=O)CC(C)(C)C2 (stereo not given)	2%	-7%	i	17%	i	3%
O=[N+]([O-])c1ccc(O)c(C=Nc2ccc3nc(-c4ccccc4)[nH]c3c2)c1	-24%	0%	i	?	i	-29%
CC(C)COc1ccc(C(=O)Nc2ccccc2[N+](=O)[O-])cc1	1%	?	i	13µM*	i	-44%
COCCNC(=O)c1cnn2c(C(F)F)cc(-c3ccccc3)nc12	0%	15µM*	i	?	i	-4%
COc1ccc(-c2cn(-c3ccc(C)c(Cl)c3)c(=S)[nH]2)cc1OC	-16%	-1%	i	13%	16µM*	-10%
COC(=O)c1ccc2nc(NC(=O)C(C)(C)C)sc2c1	?	-14%	?	-3%	?	18µM*
CC(=O)Nc1ccc(N2CCCCC2)c(C(=O)Nc2cccc(C)c2)c1	?	4%	7.3µM*	?	i	-7%
CCOC(=O)c1c(NC(=O)c2ccco2)n(C2CCCCC2)c2nc3ccccc3nc12	16µM*	-3%	?	6%	i	?
CCOC(=O)C1=C[C@@H](C(C)(C)C)N(S(=O)(=O)c2ccc(C)cc2)[C@H]1c1cccc2ccccc12	-23%	.	i	.	?	-30%
O=C(Nc1nnc(-c2ccccc2)o1)c1cc(Cl)sc1Cl	0%	-11%	i	?	?	14%
COc1cc2c3c(c1)-c1c(sn(-c4cc(OC)ccc4OC)c1=S)C(C)(C)N3C(=O)C2=O	2%	-10%	i	-1%	i	8%
O=C(/C=C/c1ccccc1)c1c[nH]c2ccccc12	0%	?	i	-1%	i	-1%
CC[C@@H](NCCCn1cnc2c(SC)ncnc21)c1ccccc1	-30%	.	?	.	i	-1%
CO[C@H]1CN(C)C(=O)c2cc(NS(=O)(=O)c3ccccc3)ccc2OC[C@@H](C)N(Cc2ccccn2)C[C@@H]1C	15%	.	i	.	i	15%
COc1cccc(CNCCSc2nnnn2C)c1OCc1ccc(Cl)cc1	.	.	i	.	?	.
CC1=Nc2cc(C(=O)O)ccc2Sc2ccc(C)cc21	0%	2%	i	-2%	i	-1%
CSc1ccc(CN(C)CC(=O)NC(=O)NCCC2=CCCCC2)cc1	8%	-8%	21µM*	-5%	i	0%
COc1ccccc1CNc1nc2cc(-c3ccccc3C)sc2c(=O)n1C	?	.	i	.	i	?
O=Cc1cc(N=Nc2cccc(C(=O)O)c2)ccc1O	15µM*	-1%	i	24%	?	?
CC1=C(C(=O)Nc2cc(C(=O)N3CCN(c4ccc(Cl)cc4)CC3)ccc2C)SCCO1	-17%	.	?	.	i	-7%
CS(=O)(=O)N(CC(=O)Nc1ccc(C(N)=O)cc1)C1CCCCC1	1%	-4%	i	-2%	i	-5%
Cc1ccnc2c1ccc1c(C)ccnc12	15µM*	14%	?	19%	?	13µM*

Screens (PubChem)
